For 96 molecules, inhibition results are on record in PubChem BioAssay AID372 (MTDP, 2006).

By inhibition is commonly meant the change of the read-out against control, counted positive when it falls.

Each structure is given as a SMILES string. About 770 (0.77%) of roughly 100,000 compounds were called active. Many of the other results were omitted from the sample, so actives are more common in it than they were. Unmarked numbers belong to inactive results. Cut-off read from the data, not from the text of the source: active = inhibition above about 50%; inactive = the rest.

For this assay, the target named is Gag-Pol polyprotein (Human immunodeficiency virus type 1 group M subtype B (isolate HXB2)) (UniProt P04585). Nature of the assay: RNase H inhibition, HIV 1 Gag Pol polyprotein, FRET biochemical assay, screening (AID 372). The following applies: HIV-1 RT RNase H, FRET RNA/DNA substrate fluorescence; at 10 µM; stronger effect = higher value.
As for `CCOC(=O)C1CCN(C(=O)c2cc(C(=O)OC)cc([N+](=O)[O-])c2)CC1`, the inhibition is 54% (active).
The same measure for `COc1cc(OC)cc(C(=O)N2CCN(Cc3ccccc3[N+](=O)[O-])CC2)c1`: 6%; for `O=C(Nc1nc(-c2ccc(Cl)cc2)cs1)c1ccc([N+](=O)[O-])cc1`: 51% (active).
Turning to `O=C(NC(=S)Nc1ccc(Cl)c(-c2nc3cc(Cl)ccc3o2)c1)c1ccc(F)cc1`, the inhibition is 53% (active).
The same measure for `CCC(=O)N(Cc1ccco1)C1CC(=O)N(c2ccccc2)C1=O` (stereo unspecified): 0%.
Consider `Cc1cc(I)ccc1NC(=O)c1ccccc1F`, for which the inhibition is 8%.
On to `CCc1ccc(OCC(=O)Nc2ccc3c(c2)C(=O)c2ccccc2C3=O)cc1`, for which the inhibition was 27%.
The same measure for `COc1ccc(Cc2nc3ccccc3c(=O)n2/N=C/c2c[nH]c3ccccc23)cc1OC`: 52% (active); for `COc1ccc(-n2nc3ccc(NC(=O)/C=C/c4ccco4)cc3n2)cc1`: 48%.
The same measure for `CCc1ccc2[nH]c3nc(NN)nnc3c2c1`: 5%; for `CC(=O)c1ccc(N2CCN(C(=O)c3cc(F)c(F)cc3Cl)CC2)c(F)c1`: 7%; for `Cc1cccc2c(N=NC(=O)COc3cccc(Br)c3)c(O)n(C)c12`: 20%.
The same measure for `Cc1ccc(N2C(=O)/C(=C/c3ccc(O)cc3)C(=O)NC2=S)cc1`: 6%; for `O=c1[nH]c2ccccc2c(O)c1-c1ccccc1[N+](=O)[O-]`: 1%; for `CCOc1ccc(C(=O)NCc2ccco2)cc1Cl`: 6%.
As to `COc1cc(/C=C2/SC(=S)NC2=O)cc(Cl)c1OCC(C)COc1ccccc1` (stereo unspecified), the inhibition was 50% (active).
Consider `COc1ccc2oc(=O)c(C(=O)Nc3ccccc3)cc2c1`, for which the inhibition was 6%.
The same measure for `CC12C=CC(O1)C1C(=O)N(c3ccc([N+](=O)[O-])cc3)C(=O)C12` (stereo unspecified): 11%.
As for `C=CCN1C(=O)/C(=C/c2cc([N+](=O)[O-])ccc2OC)SC1=S`, the inhibition was 3%.
For `COc1ccc2c(c1)c(/C=C/c1nc3ccccc3c(=O)n1-c1ccccc1[N+](=O)[O-])c(C)n2C`, the inhibition is 1%.
In the case of `O=S(=O)(Nc1ccc(F)cc1F)c1ccc2ccccc2c1`, the inhibition was 15%.
`COc1ccc(/C=C2\SC(=O)N(Cc3ccccc3)C2=O)cc1OC`: the inhibition is 44%.
The same measure for `COc1cc(/C=C2\SC(N)=NC2=O)ccc1OCc1cccc2ccccc12`: 52% (active); for `Cc1cc(C)cc(OCCNC(=O)c2ccccc2C)c1`: 5%; for `Cc1ccccc1NC1=C(Cl)C(=O)N(c2cccc(C)c2C)C1=O`: 9%.
With `Cc1cc2c(cc1C)CN(c1cccc(C(=O)N/N=C/c3ccco3)c1)C2`, the inhibition was 21%.
The same measure for `COc1cc(OC)cc(C(=O)Nc2ccc3oc(-c4ccc(Br)cc4)nc3c2)c1`: 27%; for `NC(=O)c1ccccc1NC(=O)c1sc2ccccc2c1Cl`: 0%; for `COc1cc(-c2nc(-c3ccccc3)c(-c3cc([N+](=O)[O-])ccc3C)[nH]2)cc(OC)c1OC`: 33%.
As for `CCOc1ccccc1N=C1C(=O)Nc2ccc([N+](=O)[O-])cc21`, the inhibition is 2%.
Turning to `Fc1cccc(-c2nnc(SC(c3ccccc3)c3ccccc3)n2-c2ccccc2)c1`, the inhibition was 13%.
Take `CCCCn1c(/N=C/c2nc3ccccc3n2C)nc2ccccc21`: the inhibition is 5%.
With `COc1cccc(Nc2c([N+](=O)[O-])c(=O)n(-c3ccccc3)c3ccccc23)c1` the figure was 15%.
The same measure for `CCn1c(=O)sc2cccc(Cl)c21`: 50% (active); for `COc1ccc(CCNC(=O)COc2ccc(Br)cc2)cc1OC`: 1%.
With `C=CCN1C(=O)/C(=C\c2ccc(O)c(OCC)c2)C(=O)NC1=S` the figure was 11%.
`COc1ccc(C2CC(=O)N(CCCN(C)C)C2)cc1` (stereo unspecified): the inhibition was 2%.
With `CC(=O)N(C1=C(N(C)C)C(=O)c2ccccc2C1=O)c1ccc(Br)cc1` the figure was 1%.
The same measure for `COc1cc(NC(=O)c2ccc(Cl)cc2Cl)ccc1NC(=O)c1cc2ccccc2o1`: 21%; for `Cc1sc(NC(=O)COc2ccc(Cl)cc2Cl)c(C(N)=O)c1C`: 9%; for `O=C1N/C(=N\N=C\c2ccccc2O)SC1Cc1ccc(Br)cc1` (stereo unspecified): 16%.
Regarding `O=C(Nc1ccc(-c2nc3ccccc3[nH]2)cc1)c1ccc(Cl)c(Cl)c1`, the inhibition was 59% (active).
`CCc1cccc(C)c1NC(=O)/C(C#N)=C/c1ccccc1`: the inhibition is 4%.
Consider `O=C(Nc1ccc(Cl)cc1Cl)c1ccccc1Cl`, for which the inhibition is 3%.
The same measure for `COc1cc(/C=C/C(=O)c2c(-c3ccccc3)c3cc(Cl)ccc3[nH]c2=O)cc(OC)c1OC`: 3%.
`O=C(N/N=C/c1ccccc1[N+](=O)[O-])c1ccccc1`: the inhibition was 28%.
In the case of `Cc1ccc(C)n1-c1ccc(C(=O)O)c(O)c1`, the inhibition was 99% (active).
For `CCOc1cc(/C=C2\SC(N)=NC2=O)ccc1OCCOc1ccc(Cl)c(C)c1`, the inhibition is 30%.
The same measure for `O=C1NC(=O)N(c2ccc(Br)cc2)C(=O)/C1=C/c1ccco1`: 12%; for `Cc1c(C(=O)O)cccc1-n1c(=O)c2cc3c(=O)n(-c4cccc(C(=O)O)c4C)c(=O)c3cc2c1=O`: 10%; for `COc1ccc(/C=C2\SC(=S)N(Nc3ccccc3)C2=O)cc1OC`: 55% (active).
Regarding `CCN(CC)c1ccc(N=Cc2c[nH]c3ccccc23)cc1`, the inhibition was 4%.
`CC1(C)OC(=O)C(=Cc2ccc(I)o2)C(=O)O1`: the inhibition was 53% (active).
With `O=C1NN(c2ccccc2)C(=O)/C1=C/c1ccc(-c2cccc([N+](=O)[O-])c2)o1`, the inhibition is 31%.
The same measure for `Clc1ccc(Oc2sc(Nc3cccc(Cl)c3)nc2-c2ccccc2)cc1`: 21%; for `O=C(O)CCCN1C(=O)/C(=C/c2cccc(Br)c2)SC1=S`: 10%.
With `COc1ccc(C(=O)COC(=O)c2ccc(N3C(=O)C4C5C=CC(C6CC56)C4C3=O)cc2)cc1` (stereo unspecified) the figure was 9%; with `Cc1ccc(NC(=S)NC(=O)/C=C/c2ccccc2)cc1Cl`, 51% (active).
With `CCOc1ccc(NC(=S)NC(=O)/C=C/c2ccc(OC)c(OC)c2)c([N+](=O)[O-])c1` the figure was 2%.
Take `CCOC(=O)C1=C(C)N(c2ccccc2)C(=O)C1`: the inhibition was 10%.
The same measure for `Cc1cccc(CSCc2nnc(NC(=O)Nc3ccc(Cl)cc3)s2)c1`: 31%; for `COc1ccc(-c2ccccc2)cc1NCc1c2ccccc2cc2ccccc12`: 2%.
With `CC(NC(=O)CN1C(=O)c2ccccc2C1=O)c1ccccc1` (stereo unspecified) the figure was 3%; with `C=CCN1C(=O)/C(=C2\SC(=S)N(Cc3ccccc3)C2=O)c2ccccc21`, 33%.
With `COc1cc(OC)c(/C=C2\C(=O)NC(=S)N(c3cccc(Cl)c3)C2=O)cc1Br` the figure was 9%; with `COc1cc(C(=O)N/N=C/c2ccc(OC)c(OC)c2C(=O)O)cc(OC)c1OC`, 0%; with `O=C(O)c1cccc(N2C(=O)c3cccnc3C2=O)c1`, 0%.
As to `COc1cc(OC)c(OC)cc1CN1CCN(C/C=C/c2ccccc2)CC1`, the inhibition is 14%.
With `O=C(Nc1nnc(CSCc2ccc(Cl)cc2Cl)s1)Nc1ccc(Cl)cc1Cl` the figure was 33%; with `Oc1ccc(C=Nc2ccc(O)cc2)cc1`, 4%.
With `CC(=O)Nc1nc(-c2ccc(Cl)cc2)nc(C)c1C(C)=O` the figure was 3%.
`Cc1ccc(Sc2ccc(/C=C3/SC(=S)N(C)C3=O)o2)cc1`: the inhibition is 45%.
For `O=C(N/N=C/c1ccc(Cl)c([N+](=O)[O-])c1)c1ccccn1`, the inhibition was 11%.
As to `O=C1/C(=C\c2cc3c(cc2[N+](=O)[O-])OCO3)SC(=S)N1c1ccccc1`, the inhibition is 24%.
`COC(=O)c1ccc(N2C(=O)C3C(C2=O)C2(c4ccccc4)C(=O)C3(c3ccccc3)C(c3ccc(OC)cc3)=C2c2ccc(OC)cc2)cc1` (stereo unspecified): the inhibition is 57% (active).
Consider `COc1ccc(CN2CCN(C(=O)c3cccs3)CC2)c(OC)c1`, for which the inhibition is 5%.
As for `O=C(Oc1ccc(Cl)cc1)c1ccc(Cl)cc1`, the inhibition was 11%.
The same measure for `CC1=NN(c2ccccc2)C(=O)/C1=C\c1ccc(-c2cc([N+](=O)[O-])ccc2O)o1`: 30%.
The same measure for `Cc1ccc(C)c(OCCOc2ccc(/C=C3\SC(=S)NC3=O)cc2)c1`: 43%; for `O=C1CC(SC(=NCc2ccc3c(c2)OCO3)Nc2ccccc2)C(=O)N1` (stereo unspecified): 0%.
Regarding `COc1ccc(Cl)cc1NC(=O)C(=O)NCc1ccncc1`, the inhibition was 59% (active).
As for `Cc1ccccc1/C=C(/C#N)c1ccc([N+](=O)[O-])cc1`, the inhibition was 42%.
Consider `Cc1ccc(NC(=O)c2c(NC(=O)C(F)(F)F)sc3c2CCCCC3)c(C)c1`, for which the inhibition is 23%.
The same measure for `CCOc1ccccc1N(CC(=O)N/N=C(\C)c1cccc(Br)c1)S(C)(=O)=O`: 66% (active); for `COc1ccc(C(=O)N2CCN(S(=O)(=O)c3ccccc3)CC2)cc1`: 21%; for `CCOc1ccccc1NC(=O)CCN1C(=O)/C(=C/c2ccccc2Cl)SC1=S`: 13%.
The same measure for `Cc1cccc(OCCOC(=O)Nc2ccc(Cl)c(Cl)c2)c1`: 46%; for `CC(C)Cn1nc(-c2ccccc2)c2ccccc2c1=O`: 18%; for `O=C(CSc1nc2ccccc2s1)NNC(=S)Nc1ccc(Cl)cc1`: 65% (active).
With `O=C(NC(=S)Nc1ccc2oc(-c3cc(Cl)ccc3Cl)nc2c1)c1cccc(F)c1` the figure was 18%; with `Fc1ccc(/C=N/c2ncn[nH]2)cc1`, 6%; with `COc1ccc(NC(=O)/C(C#N)=C\c2cn(CC(=O)O)c3ccccc23)cc1`, 0%.
Turning to `C=CCOC(=O)C1=C(C)N(CC)C(=O)NC1c1ccc([N+](=O)[O-])cc1` (stereo unspecified), the inhibition was 57% (active).
With `CCOC(=O)c1cc(-c2ccccc2)sc1NC(=O)COc1ccccc1[N+](=O)[O-]`, the inhibition is 57% (active).
With `CCOC(=O)c1c(C)oc2ccc(N(C(=O)c3ccncc3)S(=O)(=O)c3ccc(C)cc3)cc12` the figure was 62% (active).
The same measure for `COc1ccccc1NC(=O)Nc1nnc(-c2ccccc2SCc2ccc(F)cc2)s1`: 10%.
